Laboratory results reported in PubChem BioAssay (EPA / NIEHS).
“And” between values parts separate entries of the source, which are not always exact repeats. Identical values can stand only once. A structure can be active in one record and inactive in another. The source made the active and inactive calls. Rule for the calls: active = hit-call score of the fitted dose curve at least 0.9, where 1 is the maximum; inactive = score below 0.9.

How the values were obtained:
[1] = APR_HepG2_NuclearSize_72hr: Apredica 72-hour HepG2 Assay for Nuclear Size (AID 2282925); details: high-content imaging, actives raise or lower the signal
Outline: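 Nuclear size was read by high-content imaging of Hoechst 33342 stain after formaldehyde fixation. Compounds ran 72 h on HepG2 at 0.39 to 200 uM, with final DMSO 0.5% v/v. Curves fitted both directions relative to DMSO control.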

[2] = ATG_CRE_CIS: Attagene CIS-FACTORIAL HepG2 Assay for human cAMP Responsive Element (CRE) binding protein 3 (AID 2282926); details: HepG2 CRE cis-reporter, Attagene multiplexed mRNA; actives raise or lower the signal
Outline: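 Endogenous transcription factor activity read via CRE-regulated reporter transcripts in transfected HepG2 cells. After 24 h exposure, RNA was reverse-transcribed, amplified, fluorescently labelled and sized by capillary electrophoresis; gain or loss fitted against DMSO.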

[3] = biological target: CCAAT/enhancer-binding protein beta (Homo sapiens) (UniProt P17676); experiment: ATG_C_EBP_CIS: Attagene CIS-FACTORIAL HepG2 Assay for human CCAAT/Enhancer Binding Protein (C/EBP) beta (AID 2282927); details: HepG2 Attagene cis-factorial transcription factor reporter; actives raise or lower the signal
Outline: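 Endogenous C/EBPb-driven reporter transcripts measured in transfected human HepG2 cells at 24 h via RT-PCR and capillary electrophoresis of labelled fragments. Activity fitted in both directions relative to DMSO baseline.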

[4] = ATG_CMV_CIS: Attagene CIS-FACTORIAL HepG2 Assay for human CMV (Internal Marker) (AID 2282928); details: HepG2 CMV promoter reporter, transcription factor profiling; actives raise or lower the signal;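 note: endpoint acts as a background internal control marker rather than a target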
Outline: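 Fluorescence intensity of RT-PCR-derived reporter fragments, resolved by capillary electrophoresis, gives the signal. HepG2 liver cells bearing transfected cis-element reporters were treated 24 h; activity in either direction was fit relative to DMSO-treated controls.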

[5] = ATG_DR4_LXR_CIS: Attagene CIS-FACTORIAL HepG2 Assay for human Liver X Receptor (LXR), DR4 submotif (AID 2282929); details: HepG2 Attagene DR4 cis-reporter, mRNA transcription; actives raise or lower the signal
Outline: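 Total RNA from 24 h-treated, MRTU-transfected HepG2 cells underwent reverse transcription, PCR, fluorescent primer extension and restriction digestion before capillary electrophoresis. Both increases and decreases in reporter signal were fitted against DMSO.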

[6] = biological target: Aryl hydrocarbon receptor (Homo sapiens) (UniProt P35869); experiment: ATG_Ahr_CIS: Attagene CIS-FACTORIAL HepG2 Assay for human Aryl Hydrocarbon Receptor (Ahr) (AID 2282930); details: HepG2 AhR cis-factorial reporter transcription; actives raise or lower the signal
Outline: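 Reporter mRNA levels, quantified by RT-PCR and fluorescent capillary electrophoresis, reflect endogenous AhR transcriptional activity in HepG2 cells carrying transfected cis-promoter reporter constructs. Readout at 24 h post-dose; gain or loss fitted against DMSO baseline.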

[7] = ATG_AP_1_CIS: Attagene CIS-FACTORIAL HepG2 Assay for human Activator Protein 1 (AP-1) (AID 2282931); details: HepG2 Attagene cis-factorial AP-1 reporter mRNA; actives raise or lower the signal
Outline: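 HepG2, transient cis-reporter transfection; 24 h; readout RT-PCR/CE fluorescence; DMSO baseline, gain and loss fitted.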

[8] = ATG_AP_2_CIS: Attagene CIS-FACTORIAL HepG2 Assay for human Activator Protein 2 (AP-2) (AID 2282932); details: HepG2 AP-2 cis-reporter, Attagene transcription factor profiling; actives raise or lower the signal
Outline: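 Endogenous transcription factor activity is reported through transfected multiplex reporter constructs in HepG2, after 24 h of compound exposure. Transcripts were quantified by RT-PCR and capillary electrophoresis of fluorescent fragments. Bidirectional fit against DMSO.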

[9] = biological target: Transcription factor E2F1 (Homo sapiens) (UniProt Q01094); experiment: ATG_E2F_CIS: Attagene CIS-FACTORIAL HepG2 Assay for human E2F Transcription Factor 1 (AID 2282935); details: HepG2 Attagene cis-reporter, E2F reporter RNA transcripts; actives raise or lower the signal
Outline: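 Gain or loss of reporter transcript, fitted against DMSO, reflects E2F1-driven transcription. Transiently transfected HepG2 dosed 24 h before RNA isolation. Quantified by fluorescent RT-PCR products separated by capillary electrophoresis.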

[10] = ATG_E_Box_CIS: Attagene CIS-FACTORIAL HepG2 Assay for human Enhancer Box (E-box) (AID 2282936); details: HepG2 E-box cis-reporter transcription, actives raise or lower the signal
Outline: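 E-box-driven reporter transcripts measured in transiently transfected HepG2 after 24 h exposure: RNA reverse-transcribed, PCR-amplified, fluorescently labelled, digested and resolved by capillary electrophoresis. Gain or loss relative to DMSO.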

[11] = ATG_M_61_CIS: Attagene CIS-FACTORIAL HepG2 Assay for M61 Transcription Factor (Internal Marker) (AID 2282937); details: HepG2 Attagene CIS-FACTORIAL M61 internal marker reporter; actives raise or lower the signal
Outline: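 Transfect HepG2 with MRTUs; dose 24 h; isolate RNA; reverse-transcribe with DNase I treatment; PCR-amplify, FAM-label and cut with HpaI for 2 h at 37 C; resolve by CE. Bidirectional fitting against DMSO.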

[12] = ATG_EGR_CIS: Attagene CIS-FACTORIAL HepG2 Assay for human Early Growth Response 1 (EGR1) (AID 2282938); details: HepG2 Attagene CIS-FACTORIAL EGR reporter mRNA; actives raise or lower the signal
Outline: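 After a 24 h treatment of transiently transfected HepG2 cells, total RNA was reverse-transcribed and reporter sequences PCR-amplified, labelled and run on capillary electrophoresis. Reporters sit under cis-regulatory promoters sensing endogenous factors.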

[13] = ATG_M_19_CIS: Attagene CIS-FACTORIAL HepG2 Assay for M19 Transcription Factor (Internal Marker) (AID 2282939); details: HepG2 Attagene CIS-FACTORIAL M19 internal marker reporter; actives raise or lower the signal
Outline: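 Internal marker readout, fitted in both directions against DMSO, from HepG2 cells carrying transfected cis-element reporter constructs; RT-PCR and capillary electrophoresis of reporter mRNA after 24 h exposure.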

[14] = ATG_ERE_CIS: Attagene CIS-FACTORIAL HepG2 Assay for Estrogen Response Element (ERE) (AID 2282940); details: HepG2 ERE cis-reporter, Attagene RNA transcript; actives raise or lower the signal
Outline: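 After 24 h compound treatment, RNA from transfected HepG2 cells was reverse-transcribed, reporter cDNA PCR-amplified, FAM-labelled, HpaI-cut and resolved by capillary electrophoresis. ERE-driven cis reporter transcripts reflect endogenous factors; gain or loss scored against DMSO.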

[15] = ATG_Ets_CIS: Attagene CIS-FACTORIAL HepG2 Assay for human Erythroblast Transformation Specific (ETS) (AID 2282941); details: HepG2 ETS cis-reporter transcription, actives raise or lower the signal
Outline: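 Multiplexed reporter transcript profiling: HepG2, 24 h treatment, total RNA to cDNA, PCR, 6-FAM labelling, HpaI cut, capillary electrophoresis. Gain- or loss-of-signal fitted against DMSO.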

[16] = biological target: Hepatocyte nuclear factor 3-beta (Homo sapiens) (UniProt Q9Y261); experiment: ATG_FoxA2_CIS: Attagene CIS-FACTORIAL HepG2 Assay for human Forkhead box A2 (FOXA2) (AID 2282942); details: HepG2 cis-reporter transcription factor activity, 24 h; actives raise or lower the signal
Outline: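 24 h dosing of HepG2 bearing cis-reporter constructs; mRNA readout by RT-PCR/CE fluorescence; bidirectional fit, DMSO baseline.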

[17] = ATG_FoxO_CIS: Attagene CIS-FACTORIAL HepG2 Assay for human Forkhead box O (FoxO) (AID 2282943); details: HepG2 Attagene cis-reporter, FoxO element, mRNA; actives raise or lower the signal
Outline: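 Endogenous transcription factor activity read from multiplexed cis-promoter reporter transcripts in transiently transfected HepG2, 24 h after dosing. Reporter RNA measured via RT-PCR plus capillary electrophoresis of FAM-labeled products; gain or loss relative to DMSO.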

[18] = ATG_GATA_CIS: Attagene CIS-FACTORIAL HepG2 Assay for human GATA Binding Protein (AID 2282944); details: HepG2 GATA cis-element reporter, Attagene multiplex mRNA; actives raise or lower the signal
Outline: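 Reporter transcripts from a GATA cis-regulated unit, among multiplexed reporters in transfected HepG2 cells, were measured by RT-PCR with capillary electrophoresis after 24 h dosing. Induction or loss scored relative to DMSO.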

[19] = ATG_BRE_CIS: Attagene CIS-FACTORIAL HepG2 Assay for human Bone Morphogenetic Protein (BMP) Response Element (BRE) (AID 2282933); details: HepG2 BMP response element reporter, Attagene transcription factor profiling; actives raise or lower the signal
Outline: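 Endogenous transcription factor activity read in transiently transfected HepG2 cells after 24 h chemical exposure. Bidirectional curve fitting against DMSO; readout is reporter transcript level by RT-PCR with capillary electrophoresis of labelled products.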

[20] = biological target: Retinoic acid receptor alpha (Homo sapiens) (UniProt P10276); experiment: ATG_DR5_RAR_CIS: Attagene CIS-FACTORIAL HepG2 Assay for human Retinoic Acid Receptor Alpha (RARE), DR5 submotif (AID 2282934); details: HepG2 Attagene cis-factorial RARE DR5 reporter, mRNA; actives raise or lower the signal;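 note: reporter responds to endogenous RAR alpha beta and gamma in HepG2 not RARA alone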
Outline: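 Reporter transcripts from a DR5-regulated unit, measured via RT-PCR plus capillary electrophoresis, reflect endogenous RAR activity in transiently transfected human HepG2 liver cells. Exposure lasted 24 h; gain or loss of signal scored against DMSO.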

Measured: AC50

Sequence of Transcription factor E2F1 (Homo sapiens) (Q01094 whole entry, looked up): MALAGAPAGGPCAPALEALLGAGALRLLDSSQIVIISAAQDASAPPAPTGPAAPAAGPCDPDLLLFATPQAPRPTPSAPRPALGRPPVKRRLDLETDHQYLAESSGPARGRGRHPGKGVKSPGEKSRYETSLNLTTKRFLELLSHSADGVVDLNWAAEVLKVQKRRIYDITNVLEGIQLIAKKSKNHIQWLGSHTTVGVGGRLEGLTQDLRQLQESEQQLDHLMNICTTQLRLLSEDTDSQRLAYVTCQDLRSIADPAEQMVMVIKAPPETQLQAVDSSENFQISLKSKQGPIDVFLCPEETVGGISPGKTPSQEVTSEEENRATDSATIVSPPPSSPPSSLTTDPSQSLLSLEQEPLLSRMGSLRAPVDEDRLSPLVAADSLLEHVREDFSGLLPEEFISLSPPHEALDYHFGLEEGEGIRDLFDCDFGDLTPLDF
Sequence of Aryl hydrocarbon receptor (Homo sapiens) (P35869 whole entry, looked up): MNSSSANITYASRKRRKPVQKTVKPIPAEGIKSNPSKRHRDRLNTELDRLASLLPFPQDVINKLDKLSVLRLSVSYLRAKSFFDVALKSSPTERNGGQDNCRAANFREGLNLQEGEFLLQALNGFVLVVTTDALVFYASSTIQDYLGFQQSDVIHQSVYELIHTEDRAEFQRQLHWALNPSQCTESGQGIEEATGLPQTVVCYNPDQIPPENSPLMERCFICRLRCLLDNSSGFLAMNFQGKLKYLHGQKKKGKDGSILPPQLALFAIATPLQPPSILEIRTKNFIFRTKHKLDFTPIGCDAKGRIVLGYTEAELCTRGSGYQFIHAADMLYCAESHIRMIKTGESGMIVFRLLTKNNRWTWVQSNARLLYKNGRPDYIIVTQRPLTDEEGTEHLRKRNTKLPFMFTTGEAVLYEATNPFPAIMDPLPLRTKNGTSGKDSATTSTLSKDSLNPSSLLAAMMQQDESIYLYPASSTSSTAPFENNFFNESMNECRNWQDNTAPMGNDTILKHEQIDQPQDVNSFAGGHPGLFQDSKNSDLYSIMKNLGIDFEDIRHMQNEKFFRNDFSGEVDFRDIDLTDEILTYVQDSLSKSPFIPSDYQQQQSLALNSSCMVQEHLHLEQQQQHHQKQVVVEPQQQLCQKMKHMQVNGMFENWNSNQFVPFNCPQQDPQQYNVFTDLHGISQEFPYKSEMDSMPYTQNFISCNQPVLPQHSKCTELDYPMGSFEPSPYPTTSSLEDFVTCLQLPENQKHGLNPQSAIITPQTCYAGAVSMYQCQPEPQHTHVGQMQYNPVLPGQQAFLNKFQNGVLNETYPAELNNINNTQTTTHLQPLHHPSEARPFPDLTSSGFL
Sequence of CCAAT/enhancer-binding protein beta (Homo sapiens) (P17676 whole entry, looked up, the tested form may be a part): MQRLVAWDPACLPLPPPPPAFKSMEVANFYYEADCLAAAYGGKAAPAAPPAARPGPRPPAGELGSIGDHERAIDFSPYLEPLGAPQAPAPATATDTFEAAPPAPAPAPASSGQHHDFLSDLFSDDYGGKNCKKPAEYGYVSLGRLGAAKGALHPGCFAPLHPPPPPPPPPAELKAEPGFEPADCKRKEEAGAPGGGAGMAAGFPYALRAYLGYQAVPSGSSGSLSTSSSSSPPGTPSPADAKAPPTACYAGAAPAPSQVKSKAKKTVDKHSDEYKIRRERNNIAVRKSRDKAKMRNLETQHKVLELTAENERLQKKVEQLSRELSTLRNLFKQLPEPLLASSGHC
Sequence of Hepatocyte nuclear factor 3-beta (Homo sapiens) (Q9Y261 whole entry, looked up): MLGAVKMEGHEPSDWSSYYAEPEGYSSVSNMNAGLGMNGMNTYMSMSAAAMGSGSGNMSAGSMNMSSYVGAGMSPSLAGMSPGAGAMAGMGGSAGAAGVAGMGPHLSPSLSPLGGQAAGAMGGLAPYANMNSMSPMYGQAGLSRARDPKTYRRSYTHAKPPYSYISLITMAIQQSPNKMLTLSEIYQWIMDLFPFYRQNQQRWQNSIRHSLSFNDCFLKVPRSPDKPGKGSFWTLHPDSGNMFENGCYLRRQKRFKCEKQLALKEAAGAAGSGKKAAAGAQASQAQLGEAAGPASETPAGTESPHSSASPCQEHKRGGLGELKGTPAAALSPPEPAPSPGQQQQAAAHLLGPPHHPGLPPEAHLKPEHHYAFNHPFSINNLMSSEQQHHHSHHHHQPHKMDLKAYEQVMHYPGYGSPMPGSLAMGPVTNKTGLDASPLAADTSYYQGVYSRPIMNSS
Sequence of Retinoic acid receptor alpha (Homo sapiens) (P10276 whole entry, looked up): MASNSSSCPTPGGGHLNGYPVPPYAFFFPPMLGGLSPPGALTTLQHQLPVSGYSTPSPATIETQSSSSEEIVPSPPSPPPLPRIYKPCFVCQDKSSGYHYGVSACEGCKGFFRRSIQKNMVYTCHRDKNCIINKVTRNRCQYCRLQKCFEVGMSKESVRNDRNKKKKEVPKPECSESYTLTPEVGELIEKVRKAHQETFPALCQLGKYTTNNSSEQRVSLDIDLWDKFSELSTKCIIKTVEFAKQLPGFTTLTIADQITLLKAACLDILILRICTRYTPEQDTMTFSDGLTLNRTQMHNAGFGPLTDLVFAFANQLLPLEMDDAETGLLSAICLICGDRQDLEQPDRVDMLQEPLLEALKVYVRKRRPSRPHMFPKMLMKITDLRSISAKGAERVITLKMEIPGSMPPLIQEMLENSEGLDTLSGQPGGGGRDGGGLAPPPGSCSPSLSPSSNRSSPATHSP

C=CCC1=C(C)C(OC(=O)C2C(C=C(C)C)C2(C)C)CC1=O (stereo not drawn)
inactive: [1] | [2] | [3] | [4] | [5] | [6] | [8] | [9] | [10] | [11] | [12] | [13] | [14] | [15] | [16] | [17] | [18]
active: [2] 48.8 µM [middle of 5 runs] | [3] 70.3 µM and 111 µM and 13.8 µM | [4] 35 µM [middle of 5 runs] | [5] 51.1 µM [middle of 4 runs] | [6] 43.6 µM and 105 µM | [7] 33.5 µM [middle of 6 runs] | [8] 167 µM | [9] 132 µM | [10] 46.9 µM | [12] 33.4 µM [middle of 5 runs] | [13] 161 µM | [14] 35 µM and 26.7 µM and 12.7 µM | [15] 163 µM | [16] 83.3 µM and 125 µM and 50 µM | [17] 152 µM

CCOC(=O)CC(SP(=S)(OC)OC)C(=O)OCC (stereo not drawn)
active: [2] 26.6 µM | [7] 41.2 µM | [19] 69.2 µM and 28.1 µM | [12] 100 µM | [14] 100 µM and 27 µM
inactive: [1] | [2] | [3] | [4] | [5] | [6] | [7] | [8] | [9] | [10] | [11] | [12] | [13] | [15] | [16] | [17] | [18]

COC(=O)N(OC)c1ccccc1COc1ccn(-c2ccc(Cl)cc2)n1
active: [2] 0.532 µM | [3] 401 nM | [4] 457 nM | [5] 2.77 µM | [19] 743 nM | [20] 0.64 µM | [15] 1.47 µM
inactive: [1] | [6] | [7] | [8] | [9] | [10] | [11] | [12] | [13] | [14] | [16] | [17] | [18]

CNC(=S)S
inactive: [1] | [2] | [3] | [4] | [5] | [6] | [7] | [8] | [19] | [9] | [10] | [11] | [12] | [13] | [14] | [15] | [16] | [17] | [18]
active: [4] 50000 nM | [6] 33.2 µM | [7] 50 µM | [19] 65900 nM | [12] 50 µM
